Results filed as inconclusive are left out. Active and inactive are the calls of the source. Unless noted, calls follow the shape of the dose curve; as a rule, active = well fitted curve in the direction sought with a large enough effect in the repeat runs; inconclusive = weak or mixed curves; inactive = no such curve, though single readings can be large; an effect the other way counts as inactive or inconclusive.

Test [1] is described as follows: qHTS assay to identify small molecule antagonists of the thyroid receptor (TR) signaling pathway (AID 743065). Also: nearly all actives have a fitted effect of over 55% in size. Also: potency is read from the fitted curve at half-maximal effect. In a few lines:
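GH3.TRE-Luc rat pituitary cells (two TREs driving luciferase) were dosed with compound, then stimulated with 1 nM T3 (final) for 23.5 h at 37 C. ONE-Glo luminescence was the read-out, with CellTiter-Fluor fluorescence as the cytotoxicity counter-screen.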

In test [2] the test system is thyroid hormone receptor (rat, GH3 cells). Description: qHTS assay to identify small molecule agonists of the thyroid receptor (TR) signaling pathway (AID 743066; calls by dose curve). (Quantitative high-throughput screening tests each substance at several concentrations.)
Test [3] has as its target Estrogen receptor (Homo sapiens) (UniProt P03372). Description: qHTS assay to identify small molecule antagonists of the estrogen receptor alpha (ER-alpha) signaling pathway (AID 743069; active = well fitted curve in the direction sought with a large enough effect in the signal ratio in the repeat runs, not every such curve was filed as active; the % refers to the signal ratio). The method in brief:
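Reporter cells (ER-alpha-bla, HEK293 background) are conditioned overnight in stripped-serum medium (2% charcoal-stripped FBS). Compound and 17beta-estradiol exposure runs 18 hr at 37C, 5% CO2.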

A short description of test [4]: qHTS assay to identify small molecule antagonists of the estrogen receptor alpha (ER-alpha) signaling pathway - cell viability counter screen (AID 743074; calls by dose curve;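 also: HEK293 cells carrying ER-alpha-UAS-bla reporter stimulated with 17beta-estradiol; nearly all actives have a fitted effect of over 45% in size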; also: potency is read from the fitted curve at half-maximal effect).
Test [5] deals with Estrogen receptor (Homo sapiens) (UniProt P03372). Put plainly: qHTS assay to identify small molecule agonists of the estrogen receptor alpha (ER-alpha) signaling pathway (AID 743075; calls by dose curve;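 also: HEK293 GripTite cells with ER-alpha and UAS-driven beta-lactamase reporter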).
Test [6] has the same target. Description: qHTS assay to identify small molecule agonists of the estrogen receptor alpha (ER-alpha) signaling pathway using the BG1 cell line (AID 743079). Also: nearly all actives have a fitted effect of over 20% in size. To be noted: BG1Luc4E2 cells, ERE-luciferase agonist, 22 h; activation: at 70.3 µM (top of the series).
Test [7] in a line: qHTS assay to identify small molecule antagonists of the estrogen receptor alpha (ER-alpha) signaling pathway using the BG1 cell line (AID 743080; calls by dose curve;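 also: BG1 cells stimulated with 17beta-estradiol alongside compound; nearly all actives have a fitted effect of over 25% in size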; also: potency is read from the fitted curve at half-maximal effect). In a few lines:
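Quantitative HTS on the Tox21 10K library: BG1 cells with endogenous ER-alpha and ERE-luciferase reporter, 17beta-estradiol stimulation, 21.5 h compound exposure, luminescence endpoint with parallel fluorescence cytotoxicity counter-read.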

The nature of test [8]: qHTS assay to identify small molecule antagonists of the estrogen receptor alpha (ER-alpha) signaling pathway using the BG1 cell line - cell viability counter screen (AID 743081).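 Also: compound given together with 17beta-estradiol as the ER stimulus; nearly all actives have a fitted effect of over 45% in size.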
For test [9], the target named is Aromatase (Homo sapiens) (UniProt P11511). Description: qHTS assay to identify aromatase inhibitors (AID 743083). Also: nearly all actives have a fitted effect of over 55% in size. Also: potency is read from the fitted curve at half-maximal effect.
Test [10] is described as follows: qHTS assay to identify aromatase inhibitors - cell viability counter screen (AID 743084).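 Also: cells stimulated with testosterone during compound exposure; nearly all actives have a fitted effect of over 55% in size.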
Test [11] has as its target Aryl hydrocarbon receptor (Homo sapiens) (UniProt P35869). Put plainly: qHTS assay to identify small molecule that activate the aryl hydrocarbon receptor (AhR) signaling pathway (AID 743085). Also: nearly all actives have a fitted effect of over 15% in size. Also: potency is read from the fitted curve at half-maximal effect.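 As to activation: HG2L7.5c1 human HepG2 liver cells with stably integrated DRE-driven firefly reporter.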 In a few lines: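 HepG2 cells stably carrying a 20-DRE firefly luciferase reporter (HG2L7.5c1) treated with compound for 24 hr at 37C. Luciferase read by ONE-Glo luminescence, with CellTiter-Fluor viability read first.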

Test [12] is described as follows: qHTS assay to identify small molecule that activate the aryl hydrocarbon receptor (AhR) signaling pathway - cell viability counter screen (AID 743086). Also: nearly all actives have a fitted effect of over 45% in size. In a few lines: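 HepG2-AhR-luc (HG2L7.5c1) cells, 4000/well, treated 24 h at 37 C with compound; viability measured as CellTiter-Fluor fluorescence after 30 min in the same wells as the luciferase read.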
Test [13] concerns the target Peroxisome proliferator-activated receptor gamma (Homo sapiens) (UniProt P37231). Description: qHTS assay to identify small molecule agonists of the peroxisome proliferator-activated receptor gamma (PPARg) signaling pathway (AID 743094; active = well fitted activation curve with a large enough effect in the signal ratio in the repeat runs, not every such curve was filed as active; the % refers to the signal ratio). The method in brief:
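Following 5 h plating at 37C, PPARg-bla HEK293H cells receive compound or DMSO for 17 h; fluorescence intensity is recorded after LiveBLAzer B/G loading for 1 h at room temperature.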

Test [14] has the same target. Description: qHTS assay to identify small molecule antagonists of the peroxisome proliferator-activated receptor gamma (PPARg) signaling pathway (AID 743191; calls by dose curve; also: nearly all actives have a fitted effect of over 30% in size). In a few lines: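 GeneBLAzer PPARg UAS-bla HEK293H cells, 5 h post-plating, exposed to compounds 17 h at 37C. LiveBLAzer B/G FRET substrate added for 1 h at room temperature; beta-lactamase reporter read by fluorescence intensity.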

The nature of test [15]: qHTS assay for small molecule agonists of the antioxidant response element (ARE) signaling pathway - cell viability counter screen (AID 743203; calls by dose curve; also: nearly all actives have a fitted effect of over 55% in size; also: potency is read from the fitted curve at half-maximal effect). In a few lines: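 Compounds in DMSO were pinned onto ARE-bla HepG2 cells plated 5 hrs earlier at 2,000 cells/well. Sixteen hours later at 37C/5% CO2, CellTiter-Glo was added and luminescence measured after 30 min at room temperature.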

Test [16] can be described thus: qHTS assay for small molecule activators of the heat shock response signaling pathway - cell viability counter screen (AID 743209). Also: nearly all actives have a fitted effect of over 50% in size. In a few lines: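 Counter screen for cytotoxicity in HeLa HSE-bla reporter cells. Treatment was 5 h at 37 C; viability was detected by luminescent ATP assay (CellTiter-Glo) in the same wells as the beta-lactamase read.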
Test [17] is described as follows: qHTS assay for small molecule activators of the heat shock response signaling pathway (AID 743210; active = well fitted activation curve with a large enough effect in the signal ratio in the repeat runs, with a control signal flat, not every such curve was filed as active; the % refers to the signal ratio;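 also: HeLa cells with beta-lactamase reporter driven by heat shock elements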). The method in brief: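 Quantitative high-throughput format using an engineered HeLa line in which heat shock response elements drive beta-lactamase; after 5 h with compound, cells received a B/G FRET substrate and fluorescence was read.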
Test [18] can be described thus: qHTS assay to identify small molecule antagonists of the peroxisome proliferator-activated receptor gamma (PPARg) signaling pathway - cell viability counter screen (AID 743194). Also: nearly all actives have a fitted effect of over 55% in size. Also: potency is read from the fitted curve at half-maximal effect. As to conditions: Potency: co-treated with 50 nM rosiglitazone unless noted. In a few lines:
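Cytotoxicity counter screen in PPARg-bla HEK293H cells, same wells as reporter assay. Compounds plus 50 nM rosiglitazone (final) for 17 h at 37 C, then viability read by CellTiter-Glo luminescence.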

A short description of test [19]: qHTS assay to identify small molecule antagonists of the thyroid receptor (TR) signaling pathway - cell viability counter screen (AID 743064). Also: nearly all actives have a fitted effect of over 50% in size. In a few lines:
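GH3.TRE-Luc rat pituitary cells dosed after 4 hr plating, co-stimulated with T3 at 1 nM final, incubated 23.5 h at 37 C. Viability measured in the same wells by CellTiter-Fluor fluorescence after 30 min further at 37 C.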

Test [20] is described as follows: qHTS assay for small molecule agonists of the antioxidant response element (ARE) signaling pathway (AID 743202; active = well fitted activation curve with a large enough effect in the signal ratio in the repeat runs, not every such curve was filed as active; the % refers to the signal ratio; also: potency is read from the fitted curve at half-maximal effect). In a few lines:
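Agonist mode reporter screen: HepG2 cells with ARE-controlled beta-lactamase are incubated with test compounds for 16 h at 37 C, and beta-lactamase activity is measured as fluorescence of cleaved B/G FRET substrate.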

Sequence of Aromatase (Homo sapiens) (P11511 whole entry, looked up): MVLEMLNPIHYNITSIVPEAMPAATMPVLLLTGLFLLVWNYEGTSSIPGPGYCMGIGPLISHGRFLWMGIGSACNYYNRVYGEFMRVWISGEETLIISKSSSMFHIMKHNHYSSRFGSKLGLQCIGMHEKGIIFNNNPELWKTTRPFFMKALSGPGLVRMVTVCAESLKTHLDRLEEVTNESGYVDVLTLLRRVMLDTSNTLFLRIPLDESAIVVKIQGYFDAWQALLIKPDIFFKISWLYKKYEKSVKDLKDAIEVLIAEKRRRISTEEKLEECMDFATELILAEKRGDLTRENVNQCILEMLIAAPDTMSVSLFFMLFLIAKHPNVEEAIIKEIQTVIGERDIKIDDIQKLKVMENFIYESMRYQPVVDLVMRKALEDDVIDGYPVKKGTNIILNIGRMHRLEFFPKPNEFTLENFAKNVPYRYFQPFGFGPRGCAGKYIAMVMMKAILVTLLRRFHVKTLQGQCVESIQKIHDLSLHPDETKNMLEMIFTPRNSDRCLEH
Sequence of Estrogen receptor (Homo sapiens) (P03372 whole entry, looked up): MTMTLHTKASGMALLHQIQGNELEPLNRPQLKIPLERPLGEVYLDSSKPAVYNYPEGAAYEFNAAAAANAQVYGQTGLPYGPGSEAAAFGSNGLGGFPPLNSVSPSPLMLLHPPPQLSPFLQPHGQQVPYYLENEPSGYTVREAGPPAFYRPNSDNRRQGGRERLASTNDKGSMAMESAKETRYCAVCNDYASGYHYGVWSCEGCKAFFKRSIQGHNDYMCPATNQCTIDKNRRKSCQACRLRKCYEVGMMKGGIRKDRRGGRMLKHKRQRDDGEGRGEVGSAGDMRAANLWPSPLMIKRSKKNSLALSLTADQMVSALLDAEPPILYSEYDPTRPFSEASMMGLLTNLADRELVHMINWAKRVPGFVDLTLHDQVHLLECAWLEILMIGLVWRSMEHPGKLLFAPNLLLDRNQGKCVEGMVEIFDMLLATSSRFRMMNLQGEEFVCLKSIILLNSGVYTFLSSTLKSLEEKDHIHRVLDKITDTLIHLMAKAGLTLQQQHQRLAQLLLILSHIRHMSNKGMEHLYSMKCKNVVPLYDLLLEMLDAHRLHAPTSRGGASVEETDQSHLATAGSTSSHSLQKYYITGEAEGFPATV
Sequence of Aryl hydrocarbon receptor (Homo sapiens) (P35869 whole entry, looked up): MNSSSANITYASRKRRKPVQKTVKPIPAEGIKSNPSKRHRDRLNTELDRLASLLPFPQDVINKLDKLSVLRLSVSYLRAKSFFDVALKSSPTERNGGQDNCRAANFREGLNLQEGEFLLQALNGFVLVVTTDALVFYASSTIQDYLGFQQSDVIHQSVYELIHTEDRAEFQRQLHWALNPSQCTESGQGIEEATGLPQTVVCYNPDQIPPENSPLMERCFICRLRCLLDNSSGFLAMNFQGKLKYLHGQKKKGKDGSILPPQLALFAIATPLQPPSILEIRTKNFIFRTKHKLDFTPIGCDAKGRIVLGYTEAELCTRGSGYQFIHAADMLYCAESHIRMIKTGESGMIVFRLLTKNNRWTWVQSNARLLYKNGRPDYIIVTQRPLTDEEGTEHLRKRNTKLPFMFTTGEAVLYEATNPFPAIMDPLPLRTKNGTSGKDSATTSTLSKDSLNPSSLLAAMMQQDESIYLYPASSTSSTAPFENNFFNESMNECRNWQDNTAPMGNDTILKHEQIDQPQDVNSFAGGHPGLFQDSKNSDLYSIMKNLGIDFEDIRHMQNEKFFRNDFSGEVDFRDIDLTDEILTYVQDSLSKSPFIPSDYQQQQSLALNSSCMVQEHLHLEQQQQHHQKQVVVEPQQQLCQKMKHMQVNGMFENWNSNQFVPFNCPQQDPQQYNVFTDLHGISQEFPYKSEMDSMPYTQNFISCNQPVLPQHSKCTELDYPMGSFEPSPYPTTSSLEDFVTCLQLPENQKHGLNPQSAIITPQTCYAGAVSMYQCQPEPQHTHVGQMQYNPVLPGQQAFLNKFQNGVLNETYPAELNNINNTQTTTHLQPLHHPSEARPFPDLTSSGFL
Sequence of Peroxisome proliferator-activated receptor gamma (Homo sapiens) (P37231 whole entry, looked up): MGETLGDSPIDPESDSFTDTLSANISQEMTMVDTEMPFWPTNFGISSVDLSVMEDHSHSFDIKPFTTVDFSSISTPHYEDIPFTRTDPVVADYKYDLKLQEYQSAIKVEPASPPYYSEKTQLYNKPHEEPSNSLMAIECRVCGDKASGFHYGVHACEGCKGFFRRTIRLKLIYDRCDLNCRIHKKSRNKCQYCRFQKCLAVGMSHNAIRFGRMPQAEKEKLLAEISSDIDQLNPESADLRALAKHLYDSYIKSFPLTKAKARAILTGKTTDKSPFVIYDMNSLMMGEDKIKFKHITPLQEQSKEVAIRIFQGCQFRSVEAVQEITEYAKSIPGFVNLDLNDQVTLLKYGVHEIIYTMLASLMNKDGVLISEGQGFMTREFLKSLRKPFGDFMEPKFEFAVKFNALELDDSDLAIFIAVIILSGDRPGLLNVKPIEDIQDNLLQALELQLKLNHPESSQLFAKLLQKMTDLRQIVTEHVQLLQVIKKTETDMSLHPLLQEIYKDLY

Turning to `S=C=Nc1ccccc1`, the Potency entry in [1], in test [2], in [3], in test [4], in test [5] and in test [6] was “inactive” in each case. Further, the Potency entry in test [7], in test [8], in test [9], in [10], in test [11] and in [12] was “inactive” throughout. Also, the Potency entry in test [13], in [14], in [15], in test [16] and in test [17] was “inactive” in each case.
As for `CC1(C)[C@H](/C=C2\CCSC2=O)[C@@H]1C(=O)OCc1coc(Cc2ccccc2)c1`, the results for the Potency in test [1] and in test [7] were 43.3 µM (active) and 68.6 µM (active), respectively. The Potency entry in [2], in [4], in [5], in test [8], in [9] and in test [10] was “inactive” throughout. Also, the Potency entry in test [11], in test [12], in test [18] and in test [16] was “inactive” each time.
As for `CCCN`, the Potency result in test [19], in test [4], in test [8], in test [9], in test [10] and in [11] was “inactive” throughout. The Potency result in [12], in [14], in test [20], in test [15], in test [16] and in [17] was “inactive” in each case.
For the molecule `Oc1cccc(Cl)c1Cl`, the Potency entry in test [1], in [2], in [3], in test [4], in test [5] and in test [6] was “inactive” in each case. Besides, the Potency entry in test [7], in [8], in test [9], in [10], in test [11] and in test [12] was “inactive” in each case. Besides, the Potency result in test [13], in [20], in test [15], in [16] and in test [17] was “inactive” throughout.
`N#Cc1c2ccccc2cc2ccccc12`: the Potency result in test [1], in test [2], in [4], in test [9], in [11] and in test [18] was “inactive” each time. Besides, the Potency entry in test [15] and in test [16] was “inactive” in each case.
`O.O.O.O.O.O.O.O=S(=O)([O-])[O-].[Co+2]`: the Potency entry in test [19], in [8], in test [9], in test [10], in test [11] and in [12] was “inactive” each time. In addition, the Potency result in test [16] was “inactive”.
For `c1ccc2c(c1)cc1ccc3cccc4ccc2c1c34`, the Potency entry in [1], in [2], in test [4], in test [9], in [15] and in test [16] was “inactive” throughout.
In the case of `ClC(Cl)C(Cl)(Cl)Cl`, the Potency entry in [1], in [2], in [3], in [4], in [5] and in test [6] was “inactive” in each case. For the same molecule, the Potency entry in [7], in [8], in test [9], in test [10], in [11] and in [12] was “inactive” each time. For the same molecule, the Potency entry in test [13], in [14], in [18], in test [20], in test [16] and in [17] was “inactive” each time.
Take `O.O.O.O.O.O.O=S(=O)([O-])[O-].[Ni+2]`: the Potency entry in [19], in test [4], in test [8], in [9], in [10] and in test [11] was “inactive” throughout. In addition, the Potency entry in test [12], in [18] and in test [15] was “inactive” each time.
On to `[Cl-].[Cl-].[Cl-].[Yb+3]`, for which the Potency entry in [1], in [2], in test [4], in test [8], in [9] and in test [10] was “inactive” throughout. For the same molecule, the Potency entry in [11], in test [12], in [18], in test [20] and in test [15] was “inactive” throughout.
Regarding `CC(C)=CCN1CC[C@@]2(C)c3cc(O)ccc3C[C@@H]1[C@@H]2C`, in test [1], the Potency is 21.4 µM (active). The Potency entry in test [2], in test [3], in test [5], in [6], in test [8] and in test [9] was “inactive” each time. Also, the Potency entry in [10], in [12], in test [13], in [14], in [18] and in test [20] was “inactive” each time. Moreover, the Potency entry in test [15], in [16] and in test [17] was “inactive” in each case.
In the case of `CCOP(=S)(NC(C)C)Oc1ccccc1C(=O)OC(C)C` (stereo not given), the Potency is 54.5 µM (active) in test [1], 38.6 µM (active) in test [9] and 54.5 µM (active) in test [20]. Moreover, the Potency result in test [2], in test [3], in [5], in test [6], in test [8] and in test [10] was “inactive” in each case. For the same molecule, the Potency entry in test [12], in test [18] and in test [16] was “inactive” in each case.
With `O=S(=O)(NS(=O)(=O)C(F)(F)F)C(F)(F)F`, the Potency entry in [19], in test [4], in test [8], in test [10], in test [18] and in test [16] was “inactive” each time.
Turning to `COC(=O)/C=C(\C)OP(=O)(OC)OC`, the Potency entry in test [1], in test [2], in test [3], in [4], in test [7] and in [8] was “inactive” each time. Further, the Potency entry in [10], in [11], in test [12], in test [13], in test [15] and in [16] was “inactive” throughout.
Turning to `CCCCCCC[CH2][Sn]([Cl])([Cl])[CH2]CCCCCCC`, the Potency was 54.4 µM (active) in test [1]; 24.5 µM (active) in test [4]; 21.7 µM (active) in test [11]; 48.9 µM (active) in [18]; 0.863 µM (active) in test [20]; 54.4 µM (active) in test [15]. Further, the Potency entry in test [2], in [8], in test [10] and in test [12] was “inactive” each time.
Take `Nc1nc(N)c(N)c(N)n1`: the Potency entry in [1], in test [2], in test [4], in [7], in test [9] and in test [12] was “inactive” throughout. Also, the Potency entry in test [13], in [14], in [18], in test [20] and in [16] was “inactive” throughout.
Consider `CNC(=O)/C=C(\C)OP(=O)(OC)OC`, for which the Potency entry in [1], in [2], in [3], in test [4], in test [5] and in [6] was “inactive” throughout. The Potency result in test [7], in test [8], in [9], in [10], in [11] and in test [12] was “inactive” throughout. Further, the Potency entry in [20], in test [15], in test [16] and in test [17] was “inactive” throughout.

(Values after PubChem BioAssay (Tox21).)
